Screening data from PubChem.
RPL19A-GFP yeast: alters RPL19A-GFP fluorescence in TOR pathway yeast screen | S. cerevisiae RPL19A-GFP strain, flow cytometry, 3 h; hits give low values | percent response vs DMSO, % at 10 µM | 0.3% of 330,000 active | AID 2025;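 active = percent response vs DMSO below 50%; inconclusive = fewer than 70 events counted for the yeast strain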;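 also: median channel GFP fluorescence of the barcoded RPL19A-GFP strain; ratio of sample median GFP to plate DMSO average so 100% = DMSO; lower means less RPL19A-GFP as with rapamycin TOR inhibition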
MEP2 TOR yeast: yeast TOR pathway MEP2-GFP modulation | S. cerevisiae MEP2-GFP strain, flow cytometry GFP, 3 h; 100% = DMSO control level | GFP response vs DMSO, % at 10 µM | 0.51% of 330,000 active;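 active = GFP response versus DMSO above a set limit, roughly screen mean plus 3 SD, cut at about 180% in these data; inconclusive = fewer than 70 cells counted for a yeast strain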;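 also: median GFP fluorescence of the barcode-gated MEP2-GFP cells per well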
AGP1 TOR yeast: yeast TOR pathway AGP1-GFP modulation; S. cerevisiae AGP1-GFP multiplex flow cytometry, 3 h; GFP as percent of DMSO wells; GFP response vs DMSO, % at 10 µM; 0.02% of 320,000 active; AID 2066;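 active = GFP response relative to DMSO above a set limit, near screen average plus 3 SD, cut at about 150% in these data; inconclusive = fewer than 70 cells counted for the yeast strain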;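 also: median GFP channel fluorescence of the gated AGP1 strain per well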
CIT2 TOR yeast: modulators of TOR pathway CIT2-GFP in S. cerevisiae | S. cerevisiae CIT2-GFP strain, flow cytometry, 3 h; 100 means same as DMSO wells | GFP response vs DMSO, % at 10 µM | 0.065% of 320,000 active;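 active = GFP response relative to DMSO above a set limit, near the screen mean plus 3 SD, cut at about 150% in these data; inconclusive = Fewer than 70 cells measured for a yeast strain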;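 also: ratio of well median GFP fluorescence to mean of DMSO wells on the plate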
LAP4-GFP MLPCN: modulators of TOR pathway LAP4-GFP in S. cerevisiae; 0.34% of 320,000 active; GFP response vs DMSO, % at 10 µM; AID 2023; S. cerevisiae LAP4-GFP multiplex, flow cytometry GFP, 3 h; median GFP as percent of DMSO wells;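 active = GFP response vs DMSO above a set limit, about the screen mean plus 3 SD, cut at about 150% in these data; inconclusive = under 70 cell events counted for the yeast strain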
DSG3 Ab inh: blocks pemphigus antibody binding to human desmoglein-3; binding (percent of control), % at 10 µM; 0.48% of 310,000 active; DSG3-coupled beads, scFv-anti-DSG3-GFP binding, flow cytometry; hits give low values; AID 588358; P32926;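 active = binding more than 3 SD below its plate's average and above zero; inconclusive = below that plate limit but binding exactly zero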;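 also: hits lower antibody fragment binding to DSG3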
An asterisk follows results filed as active; ? = inconclusive; · = no result shown; [ ] = another dose, or the depositor's remark. Sampled rows, rich in hits. Any-hit rate of the full collection: about 1.2%.

SMILES	RPL19A-GFP yeast	MEP2 TOR yeast	AGP1 TOR yeast	CIT2 TOR yeast	LAP4-GFP MLPCN	DSG3 Ab inh
O=C(O)c1ccccc1Nc1ccc2nonc2c1[N+](=O)[O-]	·	·	·	·	·	99
C=CCOC1COC2C(OCC=C)COC12 (configuration not stated)	·	·	·	·	·	98
CCN1CCN(c2cc(C)c3cc(NC(=O)c4ccc(OC)c(OC)c4)ccc3n2)CC1	101	99	97	98	102	99
CN1CCN(C(=O)c2ccc3c(c2)NC(=O)C(C)(C)O3)CC1	15*[may fluoresce violet]	259*[may fluoresce violet]	?	?	139	·
CN(CC(=O)Nc1ccc(Cl)c(Cl)c1)CC(=O)N1CCCCCC1	·	·	·	·	·	102
CC(C)c1ccc(N(CC(=O)NCc2ccco2)C(=O)CCC(=O)Nc2nccs2)cc1	99	101	96	97	88	-39*
Cc1ccc(NC(=S)N2CCN(c3ccccc3F)CC2)c(C)c1	96	105	92	86	108	112
O=C1OCCC1Sc1nnc(-c2ccco2)o1 (configuration not stated)	98	102	108	102	113	99
CCN(CC)c1ccc2cc(C(C)=O)c(=O)oc2c1	19*[may fluoresce violet]	311*[may fluoresce violet]	·	?	106	72
COc1cccc(CNC(=O)c2cc(S(=O)(=O)N3CCCCC3)ccc2C)c1	·	·	·	·	·	103
Cc1ccc(C)c(N(CC(=O)N/N=C/c2ccc(-c3ccc([N+](=O)[O-])cc3)o2)S(=O)(=O)c2ccccc2)c1	103	107	107	101	98	85*
Oc1[nH]c(N=C2N=c3ccccc3=N2)c2ccccc12	90	191*[may fluoresce violet]	18	?	131	?
CC(=O)NCC(=O)NC(C(=O)Nc1ccc2c(c1)OCCO2)c1ccc(C)cc1 (configuration not stated)	40*[may fluoresce violet]	?	?	?	?	97
C=CCn1c(O)c(N=NC(=S)Nc2ccccc2F)c2ccccc21	?	?	?	92	?	3.1*
COc1ccc(/C=N/NC(=O)c2nn(-c3ccc(Cl)cc3)c(=O)c3c(N)scc23)cc1	99	101	91	96	83	82*
CC(C)=CCC/C(C)=C/CNC(=O)C[C@H]1C[C@H](C(=O)N2CCOCC2)[C@@]2(CCC3CCCC3)c3[nH]c4cc(-c5ccco5)ccc4c3CCN2C1=O	·	·	·	·	·	92
N#C/C(C(N)=O)=c1/ccc2c(c1)N1C3=C(CCCC3)CC3CCCCC31N=2 (configuration not stated)	93	104	90	81	160*	·
Cc1cccc(C)c1NC(=O)NC1(C(=O)NCc2ccncc2)CCCCC1	89	106	91	108	101	116
CN(c1ccc(OCC(=O)OCC(=O)c2c(N)n(C)c(=O)n(C)c2=O)cc1)S(=O)(=O)c1ccc2ccccc2c1	105	112	106	99	95	97*
O=C1C2CCCCN2C(=O)N1CCCCN1CCN(c2ccccc2Oc2ccccc2)CC1 (configuration not stated)	93	88	95	92	87	95
COc1cccc(C(=O)NCc2ccc3c(c2)cc(C)n3C)c1	102	103	103	99	106	82*
O=Nc1ccc(O)c2ncccc12	94	105	105	103	114	101
O=C(O)CC(NC(=O)/C(=C/c1ccccc1)NC(=O)c1ccccc1)c1ccccc1 (configuration not stated)	37*[may fluoresce violet]	261*[may fluoresce violet]	?	?	44	104
O=C(O)C1C=CCC(C(=O)O)C1 (configuration not stated)	·	·	·	·	·	103
O=c1[nH]c2c(=O)[nH]cnc2nc1-c1ccccc1	72	204*	·	·	·	·
SMILES	RPL19A-GFP yeast	MEP2 TOR yeast	AGP1 TOR yeast	CIT2 TOR yeast	LAP4-GFP MLPCN	DSG3 Ab inh
COc1ccc(C)cc1N=Nc1ccc(O)c2ncccc12	·	·	·	·	·	83
C=CCNC(=O)c1cc2c(=O)n3cc(C)ccc3nc2nc1NCC1CCCO1 (configuration not stated)	29*[may fluoresce violet]	179*[may fluoresce violet]	?	?	58	·
Cc1ccc(C(=O)c2c3ccccc3[n+]([O-])n2CCC(=O)O)cc1	98	102	103	95	107	93
O=C(O)c1cc(-n2nnnc2SCc2ccccc2F)ccc1Cl	105	106	106	108	106	74*
COc1cccc2cc(C(=O)N3CCN(c4ncccn4)CC3)c(=O)oc12	105	100	100	105	101	97
COc1ccc(NC(=O)CC(C)CC(=O)NCc2ccc(F)cc2)c(OC)c1 (configuration not stated)	100	112	102	105	103	105
CCOc1ccc(C(=O)NCCc2ccccc2)cc1	104	107	97	97	99	118
CC(C)c1ccc(N(C(=O)c2snc(C(N)=O)c2N)C(C(=O)NC2CCCC2)c2ccncc2)cc1 (configuration not stated)	102	115	96	114	98	114
CN1CCc2c(sc3c2C(=O)NC(/C=C\c2ccccc2)N3)C1 (configuration not stated)	59	673*[may fluoresce violet]	20	?	107	95
CC(=O)c1cccc(NC(=O)CCCCCn2nnc3ccccc3c2=O)c1	104	101	101	102	90	97
COc1ccc(Cc2nnc(NC(=O)c3ccccc3F)s2)cc1	74	914*	155*	141	294*	122
Cc1nc(SCC(=O)N2CCc3ccccc32)n[nH]1	40*[may fluoresce violet]	365*[may fluoresce violet]	?	?	93	91
Cc1cc(C)nc(NC(=O)c2cccc(Cl)c2)n1	17*[may fluoresce violet]	725*[may fluoresce violet]	?	?	89	98
CC(C)(C)c1ccc(C(=O)NC(=S)NNC(=O)c2cccs2)cc1	110	115	107	97	120	81*
N#CCCn1cc(CNC2CCC(O)CC2)c2ccccc21 (configuration not stated)	46*[may fluoresce violet]	245*[may fluoresce violet]	?	?	60	119
COc1cccc2cc(C(=O)N3CCN(C/C=C/c4ccccc4)CC3)c(=O)oc12	81	219*	89	63	106	101
O=C(Nc1nc2ccccc2s1)c1cccc(S(=O)(=O)N2CCc3ccccc32)c1	102	103	101	99	107	88
COCCCNC(=O)C[C@H]1C[C@H](C(=O)N(C(C)C)C(C)C)[C@@]2(C)c3[nH]c4ccc(Cl)cc4c3CCN2C1=O	·	·	·	·	·	95
C=CCSc1nnc2c(n1)OC(c1cccnc1)Nc1ccccc1-2 (configuration not stated)	95	93	95	89	97	?
COc1ccccc1-c1cccc([C@@H]2C[C@H]3[C@H](CON3C)CN2C(C)=O)c1	·	·	·	·	·	108
